Data on 7 compounds can be found in the supplement of paper PMC3342239.

SMILES strings stand for the structures. Where a name gives a salt, the structure may show the parent alone.

The assay relates to Saccharomyces cerevisiae. The assay is described as follows: fraction of cells in G1 phase (DNA content, flow cytometry); higher = more cells with unreplicated DNA (G1 delay). To be noted: temperature: 30 C; YPD; JTY2953 pdr5 snq2 (sensitized); drug added to: cultures diluted from stationary phase; 6-7 h. The gist of the method:
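S. cerevisiae in YPD at 30°C was treated with library drugs, with DMSO-only wells as reference. Sensitized JTY2953 cultures diluted 1∶200 from overnight received a final 20 µg/ml and were fixed after 6–7 h; other runs dosed dividing JTY2953 (fixed 6 h later) or BY4741 (4.33 h later). Ethanol-fixed cells were stained with SYTOX Green and 10,000 events read by flow cytometry. G1 fraction is the Dean-Jett-Fox G1 peak area over G1 plus G2/M areas.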
With `C[C@H](N[C@@H](CCc1ccccc1)C(=O)O)C(=O)N1CCC[C@H]1C(=O)O` [Enalaprilat] (57.4049 µM), the “fraction of cells in G1 phase” value is 0.491.
Turning to `Cc1ccc(S(=O)(=O)NC(=O)NN2CCCCCC2)cc1` [Tolazamide] (64.2249 µM), the “fraction of cells in G1 phase” value came out at 0.516.
Turning to `CCCc1cc(C(N)=S)ccn1` [Prothionamide] (110.943 µM), the “fraction of cells in G1 phase” value was found to be 0.482.
Regarding `Cc1cc(C(C)(C)C)c(O)c(C)c1CC1=NCCN1` [Oxymetazoline HCl] (76.8101 µM), the “fraction of cells in G1 phase” value was found to be 0.511.
For `CCCc1nn(C)c2c(=O)[nH]c(-c3cc(S(=O)(=O)N4CCN(C)CC4)ccc3OCC)nc12` [Sildenafil] (42.142 µM), the “fraction of cells in G1 phase” value is 0.503.
Turning to `CC(=O)Nc1ccc(OCC(O)CNC(C)C)cc1` (configuration not stated) [Practolol] (75.0911 µM), the “fraction of cells in G1 phase” value was 0.506.
Regarding `CN/C(=N\c1ccc(C2=NNC(=O)CC2C)cc1)NC#N` (configuration not stated) [Siguazodan] (70.3425 µM), the “fraction of cells in G1 phase” value turned out to be 0.493.
